# High-throughput results: PubChem BioAssay, Sanford-Burnham Center for Chemical Genomics
# This is a sample that favours compounds with a hit; in the whole collection about 2.6% have one here.
# PABP FP inh – PABP poly(A) RNA binding inhibitors, primary screen, biochemical, fluorescence polarization, uHTS | calls only at 35 µM | Polyadenylate-binding protein 1 (Homo sapiens), P11940 | hit rate 1% among 290,000 | AID 2014, 2009;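 note: calls also rest on retests at 20 µM and on dose response follow-up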
# APOBEC3G inh – APOBEC3G DNA deaminase inhibitors, primary screen, biochemical, fluorescence, single-stranded DNA substrate, uHTS; recombinant A3G, ssDNA deamination FAM/TAMRA fluorescence; inhibition, % at 20 µM; hit rate 0.28% among 330,000; AID 493012, 2011;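 active = inhibition of at least 40% at 20 µM, with no more than 30% in the related APOBEC3A deaminase screen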
# eIF4H FP inh – human eIF4H binding inhibitors, primary screen, translation initiation inhibitor project, biochemical, uHTS, fluorescence polarization; Eukaryotic translation initiation factor 4H (Homo sapiens), Q15056; eIF4H fluorescence polarization binding assay; inhibition, % at 35 µM; hit rate 0.94% among 290,000; AID 2012, 2009;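 note: calls also rest on retests at 20 µM and on dose response follow-up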
# PABP1 MLLE inh – inhibitors of PABP1 MLLE–PAM2 peptide binding, primary screen, biochemical, fluorescence polarization, FITC-PAM2, GST-MLLE; Polyadenylate-binding protein 1 (Homo sapiens), P11940; inhibition, % at 20 µM; hit rate 0.36% among 360,000; AID 588489, 2011; in the data active = inhibition above about 35%, passing the limit was not always enough
# A3A deaminase – APOBEC3A ssDNA deaminase inhibitors, primary screen, selectivity assay for APOBEC3G inhibitor project, biochemical, FAM/TAMRA oligo cleavage fluorescence; inhibition, % at 20 µM; AID 493011, 2011; DNA dC->dU-editing enzyme APOBEC-3A (Homo sapiens), P31941; hit rate 0.41% among 330,000; recombinant A3A, FAM/TAMRA ssDNA deamination fluorescence;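 active = at least 40% inhibition at 20 µM here, with at most 30% in a related deaminase screen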
# PHOSPHO1 block – PubChem AID 1565; hit rate 1.1% among 290,000; recombinant PHOSPHO1, absorbance phosphatase assay; inhibition, % at 13.3 µM; Phosphoethanolamine/phosphocholine phosphatase (Homo sapiens), Q8TCT1; in the data active = inhibition above about 60%
# Target sequence (Q8TCT1 whole entry, looked up): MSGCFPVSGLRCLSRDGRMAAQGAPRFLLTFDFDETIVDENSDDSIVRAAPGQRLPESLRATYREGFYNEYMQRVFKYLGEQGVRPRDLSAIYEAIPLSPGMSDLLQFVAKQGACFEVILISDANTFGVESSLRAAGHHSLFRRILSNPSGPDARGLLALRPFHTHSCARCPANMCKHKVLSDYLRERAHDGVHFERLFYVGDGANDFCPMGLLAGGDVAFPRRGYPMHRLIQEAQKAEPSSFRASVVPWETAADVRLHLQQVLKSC
# Hits are given with their value; - = inactive; ? = inconclusive; . = no result given; + = active, no number. Unless noted, the rule behind the calls is not given here.
SMILES,PABP FP inh,APOBEC3G inh,eIF4H FP inh,PABP1 MLLE inh,A3A deaminase,PHOSPHO1 block
COc1ccc(C(=O)NNC(=O)CSc2nnc(-c3ccc(O)cc3)n2C)cc1,-,-,-,-,-,-
COCc1cc(Sc2ccc(OC)cc2)nc(-c2ccccc2)n1,-,-,+,-,-,-
O=C(CCCCn1ccc(=O)[nH]c1=O)Nc1ccc(C(=O)O)c(O)c1,.,.,.,-,.,.
Cc1ccc(C)c(NS(=O)(=O)c2ccc3c(c2)NC(=O)CCS3)c1,-,-,-,-,-,-
COc1ccc(/C=C2\SC(=Nc3ccccc3)NC2=O)cc1,-,-,-,.,-,-
COc1ccccc1NC(=S)NNC(=O)c1c(Cl)c(C)nn1C,-,-,-,-,-,-
CC(C)CNC(=S)NNC(=O)c1csc2c1CCC(C)C2 (centres undefined),-,-,-,-,-,83.5
COC(=O)c1ccc(CSc2nnc(Nc3ccc(OC)cc3)s2)o1,-,-,-,-,-,70.6
CC(C)c1nnc(NC(=O)Cc2cccs2)s1,-,-,-,-,-,-
CCn1c(-c2cc3ccccc3cc2O)n[nH]c1=S,-,-,-,-,-,92.1
S=c1[nH]nc(Cc2sc(-c3ccccc3)nc2-c2ccccc2)o1,-,-,-,-,-,89.9
CCOC(=O)c1c(-c2ccsc2)csc1N,-,-,-,-,-,92
Cc1nn(C)cc1C(C(=O)NC1CCCCC1)N(Cc1ccccc1Cl)C(=O)c1cnccn1 (centres undefined),-,-,-,-,-,-
CCN=C1Sc2nc3ccc(OCC)cc3cc2CN1CCOC,-,-,-,-,-,72
N#Cc1c(N)[nH]c(=S)c(C#N)c1-c1ccccc1,-,-,-,-,-,96
COc1ccccc1NC(=S)NNC(=O)c1cc(C)n(C)n1,-,-,-,-,-,70
CN(C)c1ccc(NC(=O)c2cccc(N3C(=O)CCC3=O)c2)cc1,-,-,-,-,-,66
Clc1ccc(-c2nnc3sc(Cc4cccs4)nn23)c(Cl)c1,-,-,-,-,-,-
COc1ccccc1-n1cc(C(=O)NCC(=O)N2CCN(c3ccccc3)CC2)c2ccccc2c1=O,-,-,-,-,-,63
CCN(CC)S(=O)(=O)c1cc(NC(=O)C(C)N2CCc3ccccc32)ccc1C (centres undefined),-,-,+,-,-,-
COc1ccc(S(=O)(=O)Nc2ccc(C(N)=O)cc2)cc1C(=O)N1CCCCCC1,-,-,-,-,-,-
CCN1C(=O)[C@H]2[C@H]3CN=C(SCC(=O)c4ccccc4)N3[C@@](C)(C(=O)OC)[C@H]2C1=O,.,-,.,45.1,-,.
O=C(O)c1cc(S(=O)(=O)O)cc(Nc2c3ccccc3nc3ccccc23)c1O,+,-,98,-,-,-
CCCS(=O)(=O)Nc1cc(C(F)(F)F)ccc1OCCOC,-,-,-,-,-,-
CCN(CC)C(=O)c1cccc(-c2csc(C(O)(c3ccccc3)C(F)(F)F)n2)c1 (centres undefined),.,.,.,-,.,.
SMILES,PABP FP inh,APOBEC3G inh,eIF4H FP inh,PABP1 MLLE inh,A3A deaminase,PHOSPHO1 block
CN(C)S(=O)(=O)c1ccc(N2CCCC2)c(C(=O)Nc2ccccc2F)c1,.,-,.,-,-,.
COc1ccc(CCNC(=O)Nc2ccc(F)cc2F)cc1OC,-,-,-,-,-,-
CSCCC(NC(N)=O)C(=O)Nc1ccc(C)cc1 (centres undefined),-,-,-,-,-,63
COc1ccc(C(=O)CSc2nnc(CNc3ccc(C)cc3C)n2Cc2ccco2)cc1,-,-,-,-,-,91
COc1ccc(C2=NS(=O)(=O)N(C)C(C(=O)N3CCc4ccccc4C3)=C2)cc1OC,-,-,-,-,-,-
O=C(COc1ccc(Cl)cc1Cl)NNC(=S)Nc1ccc(F)cc1,-,-,-,-,-,71.1
Cc1ccc(C(=O)CSc2ccccn2)cc1,-,-,-,-,-,82.7
S=c1[nH]nc(-c2ccc3ccccc3n2)n1-c1ccc2ncccc2c1,-,-,-,-,-,74
COC(=O)c1ccc(CSc2nnc(SCc3ccc(C(=O)OC)o3)s2)o1,-,-,-,-,-,-
CCCCCCc1c(O)nc(SCCN2CCOCC2)[nH]c1=O,-,-,-,-,-,67.6
CCOc1ccc2nc(SCC(=O)N(C)C3CCS(=O)(=O)C3)[nH]c2c1 (centres undefined),-,-,-,-,-,100
On1c2c(c3c4nonc4ccc31)CCCC2,+,-,77.1,.,-,-
CCCC1=[N+](CC(=O)c2ccccc2)CCn2c(C)ccc21,-,-,-,-,-,-
COc1ccccc1-c1nnc2n1N=C(C)CS2,-,-,-,-,-,73.8
COc1ccc(OC)c(N2C(=O)[C@@H]3C(c4ccccc4Cl)=NO[C@@H]3C2=O)c1,+,-,81.1,-,-,-
Cc1ccc(NS(=O)(=O)c2ccc3c(c2)NC(=O)CCS3)c(Br)c1,-,-,-,-,-,64.9
O=C(/C=C/c1ccccc1)Oc1ccc(C(=S)N2CCOCC2)cc1,-,-,-,-,-,-
Cc1ccc(C)c(N2CCN(C(=O)Cn3ncc4c([nH]c5ccc(C)cc54)c3=O)CC2)c1,.,-,.,-,-,-
C=CCn1c(SCC(=O)NC2CCCCC2)nc2ccccc2c1=O,-,-,-,-,-,-
O=C(O)Cc1ccc(NC(=O)c2ccc3c(c2)C(=O)N(Cc2ccco2)C3=O)cc1,+,-,100,-,-,-
CCc1ccccc1Oc1nc(NC(C)C)nc2ccsc12,.,.,.,-,.,.
CCN(CC)CCCNc1cc(C(F)(F)F)c(C#N)c2nc3ccccc3n12,+,-,-,-,-,.
CC(C)CC(N)c1cn([C@@H](CCC(=O)O)C(=O)N2CCNCC2)nn1 (some centres undefined),-,-,-,-,-,-
Cc1ccccc1OCC(=O)NNC(=S)NC(=O)c1ccco1,-,-,-,-,-,98.7
Cc1c(NC(=O)COC(=O)c2ccc(F)c(S(=O)(=O)N3CCOCC3)c2)c(=O)n(-c2ccccc2)n1C,-,-,-,-,-,-
Cc1nnc(SCC(=O)Nc2ccc(N3CCOCC3)cc2)o1,-,-,-,-,-,63
Cc1ccsc1-c1cc2nc(NCCCN(C)C)n(C)c(=O)c2s1,.,.,.,-,.,.
Cc1ccc(-c2cc(-c3ccccc3)[nH]c(=S)c2C#N)cc1,-,-,-,-,-,-
Cc1cc(C)n2nc3nc(N4CCCCC4)nc(-c4ccco4)c3c2n1,+,-,72,-,-,-
